Structures are written as SMILES. Where a name gives a salt, the structure may show the parent alone. Values without a mark were called inactive.

The results in this text go back to the supplement of paper PMC13380429.

The assay concerns Vero E6 infected with SARS-CoV-2. Description: SARS-CoV-2 infection rate relative to infected DMSO; higher = more infection, active = 60 or less. The following applies: 24 h.
`O=C(Nc1ccccc1)c1cc([N+](=O)[O-])ccc1Cl` (10 µM): the SARS-CoV-2 infection rate was 94.5%.

For `Cc1cccn2c(=O)c(/C=C(\C#N)c3nc4ccccc4s3)c(Oc3ccc(F)cc3)nc12` (10 µM), the SARS-CoV-2 infection rate is 102%.

For the compound `CC(=O)OCC(=O)[C@@]1(O)CC[C@H]2[C@@H]3CCC4=CC(=O)CC[C@]4(C)[C@H]3[C@@H](O)C[C@@]21C` [hydrocortisone-acetate] (10 µM), the SARS-CoV-2 infection rate was 110%.

For the compound `CCCC[C@H](NC(C)=O)C(=O)N[C@H]1CC(=O)NCCCC[C@@H](C(=O)O)NC(=O)[C@H](Cc2c[nH]c3ccccc23)NC(=O)[C@H](CCCNC(=N)N)NC(=O)[C@@H](Cc2ccccc2)NC(=O)[C@H](Cc2c[nH]cn2)NC1=O` [bremelanotide] (10 µM), the SARS-CoV-2 infection rate is 96.5%.

Consider `COC1(C[S@@+]([O-])c2ccccc2)CCN(CCc2c[nH]c3ccc(F)cc23)CC1` (10 µM), for which the SARS-CoV-2 infection rate was 102%.

On to `CC(=O)N(O)[C@@H]1c2cc(C#N)ccc2OC(C)(C)[C@H]1O` (10 µM), for which the SARS-CoV-2 infection rate was 59% (active).

As to `C[C@@H](Oc1cc(-n2cnc3ccc(CN4CCN(C)CC4)cc32)sc1C(N)=O)c1ccccc1C(F)(F)F` (0.833333 µM), the SARS-CoV-2 infection rate is 94%.

`NC(CO)(CO)CO` [trometamol] (10 µM): the SARS-CoV-2 infection rate is 106%.

With `Cc1[nH]c2ccccc2c1CCNC(=O)c1cccs1` (10 µM), the SARS-CoV-2 infection rate is 103%.

Take `CC(CCc1ccccc1)NC(C)C(O)c1ccc(O)cc1` (stereo not given) [buphenine] (10 µM): the SARS-CoV-2 infection rate was 114%.

In the case of `Cc1ccsc1C(=CCCN1CCC[C@@H](C(=O)O)C1)c1sccc1C` [tiagabine] (10 µM), the SARS-CoV-2 infection rate is 109%.

Take `CN1C(=O)CN=C(c2ccccc2)c2cc(Cl)ccc21` [diazepam] (10 µM): the SARS-CoV-2 infection rate was 108%.

As for `C=C[C@@H]1C[C@]1(NC(=O)[C@@H]1C[C@@H]2CN1C(=O)[C@H](C(C)(C)C)NC(=O)O[C@@H]1C[C@H]1CCCCCc1nc3ccc(OC)cc3nc1O2)C(=O)NS(=O)(=O)C1CC1` [grazoprevir] (10 µM), the SARS-CoV-2 infection rate was 109%.

For `N[C@@H]1CCN(c2cccnc2)C1` (10 µM), the SARS-CoV-2 infection rate is 102%.

As for `[O-][n+]1cccc(CO)c1` [mepiroxol] (10 µM), the SARS-CoV-2 infection rate was 109%.

For the compound `N[C@@]1(C(=O)O)CC[C@H]2[C@H](C(=O)O)[C@H]21` [eglumetad] (10 µM), the SARS-CoV-2 infection rate was 114%.

In the case of `CC(=O)NCC(=O)N1[C@@H]2CC[C@H]1c1ccc(Nc3ncc(C(F)(F)F)c(NC4CCC4)n3)cc12` (0.833333 µM), the SARS-CoV-2 infection rate is 124%.

Consider `O=C(CN1CCN(C(=O)c2ccco2)CC1)Nc1cc(C(F)(F)F)ccc1Cl` (10 µM), for which the SARS-CoV-2 infection rate was 103%.

On to `CNCCC(Oc1ccc(C(F)(F)F)cc1)c1ccccc1` (stereo not given) [fluoxetine] (10 µM), for which the SARS-CoV-2 infection rate is 66%.

Regarding `O=C(NOCCO)c1ccc2cncn2c1Nc1ccc(I)cc1F` (0.833333 µM), the SARS-CoV-2 infection rate was 121%.

For `CC(C)C[C@H](NC(=O)CNC(=O)c1cc(Cl)ccc1Cl)B(O)O` [ixazomib] (0.833333 µM), the SARS-CoV-2 infection rate is 93.5%.

As to `Cc1cc(O)ccc1Cl` [chlorocresol] (10 µM), the SARS-CoV-2 infection rate is 95.5%.

Turning to `O=c1c(O[C@@H]2O[C@H](CO)[C@H](O)[C@H](O)[C@H]2O)c(-c2ccc(O)c(O)c2)oc2cc(O)cc(O)c12` [hyperin] (10 µM), the SARS-CoV-2 infection rate was 112%.

Take `CC1(C)CC[C@]2(NC(=O)C(C)(F)F)CC[C@]3(C)[C@H](C(=O)C=C4[C@@]5(C)C=C(C#N)C(=O)C(C)(C)[C@@H]5CC[C@]43C)[C@@H]2C1` [Omaveloxolone (RTA-408)] (10 µM): the SARS-CoV-2 infection rate was 112%.

For the compound `Cc1cc(C(=O)Nc2cc(Oc3ccc4nc(NC(=O)C5CC5)cn4n3)ccc2C)n(C)n1` (10 µM), the SARS-CoV-2 infection rate was 102%.

As to `Cc1ccc2c(c1)c1c(n2CCc2ccc(C)nc2)CCN(C)C1` [latrepirdine] (10 µM), the SARS-CoV-2 infection rate was 96.5%.

With `O=c1cc(N2CCNCC2)oc2c(-c3ccccc3)cccc12` (10 µM), the SARS-CoV-2 infection rate is 101%.

As for `O=[N+]([O-])/N=C1\NCCN1Cc1ccc(Cl)nc1` [imidacloprid] (10 µM), the SARS-CoV-2 infection rate was 98.5%.

On to `CO/N=C(\C(=O)N[C@@H]1C(=O)N2C(C(=O)O)=C(Cn3ccc(=N)n3CCO)CS[C@H]12)c1csc(N)n1` [Cefoselis sulfate] (10 µM), for which the SARS-CoV-2 infection rate is 101%.

As to `C[C@H](Nc1cc(-c2cnn(C)c2)cc(Nc2cnccn2)n1)c1ccc(F)cc1` (0.833333 µM), the SARS-CoV-2 infection rate was 114%.

As to `CCC(=O)O[C@@H]1CC(=O)O[C@H](C)C/C=C/C=C/[C@H](OC(C)=O)[C@H](C)C[C@H](CC=O)[C@H](O[C@@H]2O[C@H](C)[C@@H](O[C@H]3C[C@@](C)(OC(C)=O)[C@@H](OC(=O)CC)[C@H](C)O3)[C@H](N(C)C)[C@H]2O)[C@H]1OC` [miocamycin] (10 µM), the SARS-CoV-2 infection rate is 110%.

For `C=CC(=O)Nc1cccc(Oc2nc(Nc3ccc(N4CCN(C)CC4)cc3)ncc2Cl)c1` (10 µM), the SARS-CoV-2 infection rate is 118%.

Regarding `CC1CCC(NC(=O)N(CCCl)N=O)CC1` (stereo not given) [semustine] (10 µM), the SARS-CoV-2 infection rate was 116%.

With `Cc1cc(Cl)ccc1OCCCC(=O)NO` [droxinostat] (10 µM), the SARS-CoV-2 infection rate was 90%.

For `C=CCc1cc(OC)c(O)c(C(=O)NCCO)c1` [alibendol] (10 µM), the SARS-CoV-2 infection rate is 118%.

For the compound `N[C@H]1C(O)O[C@H](CO)[C@@H](O)[C@@H]1O` (mixture of isomers) [glucosamine] (10 µM), the SARS-CoV-2 infection rate was 105%.

Turning to `N#C/C(=C\c1cn(-c2ccccc2)c2ccccc12)C(=O)O` (10 µM), the SARS-CoV-2 infection rate was 99.5%.

For the compound `Nc1ccc(C(=O)O)cc1` [potassium-p-aminobenzoate] (10 µM), the SARS-CoV-2 infection rate was 108%.

In the case of `CCC(C)SSc1ncc[nH]1` (stereo not given) (10 µM), the SARS-CoV-2 infection rate was 95%.

Turning to `O=C(/C=C/c1cccc(F)c1)NC1CC1` [cinflumide] (10 µM), the SARS-CoV-2 infection rate is 110%.
